The campaign covered roughly 310,000 compounds. About 14,000 (4.5%) showed an effect of 50% or more. The effect is printed as a negative number. The sample as a whole holds a higher share of strong results than the screen did.
Molecular target: human ether-à-go-go-related gene (hERG) potassium channel (human, UniProt Q12809)
Experiment: primary screen, population patch clamp on CHO cells stably expressing hERG; higher = less effect of the substance
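Further: peak tail current of the secondary pulse compared with the same well before compound.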

Chain of human ether-à-go-go-related gene (hERG) potassium channel (Q12809 whole entry, looked up): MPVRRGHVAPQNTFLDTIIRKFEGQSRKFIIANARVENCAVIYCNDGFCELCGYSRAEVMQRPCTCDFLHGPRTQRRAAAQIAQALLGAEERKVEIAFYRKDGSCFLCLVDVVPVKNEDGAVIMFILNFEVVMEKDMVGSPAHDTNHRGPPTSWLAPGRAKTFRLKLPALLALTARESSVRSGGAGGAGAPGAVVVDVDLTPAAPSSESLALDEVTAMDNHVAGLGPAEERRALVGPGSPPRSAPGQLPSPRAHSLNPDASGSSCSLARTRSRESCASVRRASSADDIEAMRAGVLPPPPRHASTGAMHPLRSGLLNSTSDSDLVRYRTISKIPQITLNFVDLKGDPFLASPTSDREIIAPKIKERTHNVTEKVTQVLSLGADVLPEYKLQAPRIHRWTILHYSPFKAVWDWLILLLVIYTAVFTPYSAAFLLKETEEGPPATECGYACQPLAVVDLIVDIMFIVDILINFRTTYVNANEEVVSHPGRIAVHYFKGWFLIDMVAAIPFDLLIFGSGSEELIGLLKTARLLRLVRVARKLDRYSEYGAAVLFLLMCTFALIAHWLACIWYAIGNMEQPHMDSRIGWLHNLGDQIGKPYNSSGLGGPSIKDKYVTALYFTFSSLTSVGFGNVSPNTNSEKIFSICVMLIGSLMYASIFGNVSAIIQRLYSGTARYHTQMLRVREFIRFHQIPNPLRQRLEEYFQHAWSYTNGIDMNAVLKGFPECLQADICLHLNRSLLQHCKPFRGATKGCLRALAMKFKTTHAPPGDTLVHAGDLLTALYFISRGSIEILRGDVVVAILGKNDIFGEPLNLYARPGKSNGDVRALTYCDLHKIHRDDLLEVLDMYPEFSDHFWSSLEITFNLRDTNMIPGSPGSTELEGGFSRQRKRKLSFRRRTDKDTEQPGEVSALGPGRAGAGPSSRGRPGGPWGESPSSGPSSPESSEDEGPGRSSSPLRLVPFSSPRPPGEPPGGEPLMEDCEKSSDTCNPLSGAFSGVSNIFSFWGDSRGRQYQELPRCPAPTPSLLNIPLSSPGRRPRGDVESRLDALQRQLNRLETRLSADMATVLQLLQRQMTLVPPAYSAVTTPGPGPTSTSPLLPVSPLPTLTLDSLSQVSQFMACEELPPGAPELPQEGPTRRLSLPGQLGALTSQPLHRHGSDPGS

SMILES	hERG current change (%, negative = inhibition) at 10uM
COc1ccccc1/C=C/C(=O)NC(=S)N(C)C1CCCCC1	1.35%
Cn1c(=O)n(C)c2cc(S(=O)(=O)Nc3ccc(F)cc3)ccc21	20.9%
Cc1ccccc1OCC(=O)NCC(C)(C)N1CCOCC1	7.19%
CCCn1ncc(CN2CCCC(C(=O)c3cccc(OC)c3)C2)c1C (centres unmarked)	-67.8%
O=C(CCCn1c(=O)c2cccn2c2cccnc21)NCc1cccc(Br)c1	-13.8%
CN1CCN(c2ccc(S(=O)(=O)N3CCCCC3)cc2NC(=O)COc2cccc(Cl)c2)CC1	-49.1%
CCOC(=O)c1cccc(NC(=O)C2CCCO2)c1 (centres unmarked)	4.7%
C/C=C/c1ccc(OCCN2C(=O)NC(C)(C)C2=O)c(OC)c1	6.58%
Cc1nc2ccccn2c1C(=O)NC1CCCC1	16.2%
COc1ccc(NC(=O)CSCC(=O)N(C)CC(=O)Nc2ccc(Cl)c(C(F)(F)F)c2)cc1	-68.6%
COc1ccc(C(c2nnnn2Cc2ccccc2)N2CCN(c3nc4ccccc4s3)CC2)cc1OC.Cl (centres unmarked)	-58.4%
COc1cc2c(cc1OC)CN(CC(=O)Nc1ccc(C)cc1)CC2	-16.4%
COc1ccc(CNC(=O)CN2C(=O)C3C4C=CC(C4)C3C2=O)cc1 (centres unmarked)	19.2%
COc1ccc(-c2c(C)oc3c(CN4CCCCC4C)c(O)ccc3c2=O)cc1 (centres unmarked)	-16.6%
CN(Cc1cccs1)C(=O)c1cccc(S(=O)(=O)N2CCCCCC2)c1	-59.9%
O=C(CSc1ccccc1)N(c1ccc(Br)cc1)c1nccs1	10.8%
CN(C)S(=O)(=O)Oc1ccsc1C(=O)Nc1ccc(Cl)cc1	-33.7%
CCCC(=O)Nc1cc(C(=O)O)ccc1S(=O)(=O)c1ccc(C)cc1	11.6%
Cn1ncc(Cl)c1C(=O)Nc1cc(C(F)(F)F)ccc1F	29.5%
CCOC(=O)CC12CN3CN(C1)CC(CC(=O)OCC)(C3)C2=O	8.62%
NC(=O)CCCn1c(C(=O)c2cc(Cl)c(N)c(Cl)c2)c2ccc([N+](=O)[O-])cc2[n+]1[O-]	-30.9%
CC(C)Cn1c(N)c(C(=O)COC(=O)c2cc(C(F)(F)F)nc3ccccc23)c(=O)n(C)c1=O	0.872%

SMILES	hERG current change (%, negative = inhibition) at 10uM
COc1ccc(C(=O)COc2ccc3c(C)cc(=O)oc3c2)cc1	11.1%
O=c1c2c3c(sc2n(CCN2CCOCC2)c(=O)n1Cc1ccco1)CCCCC3	-44.3%
O=C1NC(=Nc2ccccc2)S/C1=C/c1cccnc1	15.9%
O=C(CSc1nnnn1C1CCCC1)Nc1cccc(NC(=O)c2ccco2)c1	-55.9%
CN(C(=O)CSc1nnnn1-c1ccc(O)cc1)C1CCS(=O)(=O)C1 (centres unmarked)	14.8%
O=S(=O)(O)c1cnccc1Nc1cccc(C(F)(F)F)c1	5.95%
Cc1ccc(CN2C(=O)N/C(=C/c3ccc(-c4ccc(C(=O)O)cc4)o3)C2=O)cc1	0.0417%
COc1ccc(-c2c3c(=O)n(C)c(=O)n(C)c3cn2NC(C)=O)cc1	12.2%
COc1ccccc1NC(=O)Cn1cnc2c(cnn2-c2ccc(C)c(C)c2)c1=O	12.1%
Fc1ccc(N2CCN(C3=Nc4cccc5cccc3c45)CC2)cc1	-77%
CCOc1cc(N2CCOCC2)c(OCC)cc1NC(=O)CN1C(=O)C2CC=CCC2C1=O (centres unmarked)	-8.84%
COc1cc(C(Nc2ccc3c(c2)OCO3)C(=O)NC2CCCCC2)cc(OC)c1OC (centres unmarked)	-61.7%
Cc1nn(CC(O)Cn2c3c(c4ccccc42)CCN(C)C3=O)c(C)c1Br (centres unmarked)	-17.5%
CSc1nnc(NC(=O)c2nc(S(=O)(=O)Cc3ccccc3)ncc2Cl)s1	0.719%
COc1ccccc1NC(=O)C1=C(C)Nc2nc(CCCO)nn2C1c1ccc2c(c1)OCO2 (centres unmarked)	7.42%
O=C(Nc1ccccc1)C1CCN(C(=O)c2ccc(Br)cc2)CC1	-59.3%
Cc1cccn2c(=O)c3cc(C(=O)NCC4CCCO4)c(=N)n(Cc4cccnc4)c3nc12 (centres unmarked)	-95.1%
CCCc1nn(C)c(C(=O)Nc2ccc3ccccc3c2)c1Cl	8.62%
CC1CCN(CC(O)COc2cccc(F)c2)CC1 (centres unmarked)	-24.8%
CC1(C)CC(NS(=O)(=O)c2ccc(Cl)cc2)CC(C)(C)N1	9.34%
COc1ccc(N2CCN(C(=O)CCN3C(=O)C4C5C=CC(C5)C4C3=O)CC2)cc1 (centres unmarked)	-0.214%
COc1ccccc1NS(=O)(=O)c1cccc(C(=O)NCC(c2ccccc2OC)N2CCCC2)c1 (centres unmarked)	-12.9%
